Test systems include NCI-H23 lung; NCI-H226 lung; NCI-H322M lung; HOP-62 NSCLC; NCI-H460 lung; HOP-92 NSCLC; NCI-H522 lung; A549/ATCC NSCLC; 786-0 renal; COLO 205 colon; DU-145 prostate; K-562 leukemia; MALME-3M melanoma; MDA-MB-231 breast; RXF 393 renal; SF-268 CNS; SF-295 CNS; SF-539 CNS; UACC-257 melanoma; M14 melanoma.
Holding throughout (experiment): NCI-60 one-dose screen, 48 h (100 = growth as untreated, 0 = no growth, -100 = all killed)
Common to all, as to conditions: 10 µM unless noted

Drawing on PubChem BioAssay (NCI), this text covers growth for eight compounds.

Each structure is given as a SMILES string. About 83,000 compounds went through this panel and 20% of them were active in at least one assay; those are over-represented in the sample as a whole.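 Plates (96-well) were seeded with cells, treated with compound at one concentration, and incubated for 48 hours before percent growth was determined.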 Unmarked numbers belong to inactive results. Calls of active or inactive are those of the source. How the source made its calls: active means growth percent below 10; inactive means the rest.

For the compound `CC(=O)Oc1c2c(nc3c1c1ccccc1n3Cc1ccccc1)-c1ccccc1C2`, the growth in the experiment with NCI-H23 lung was 72%; with NCI-H226 lung it was 85.9%; with NCI-H322M lung, 92.2%; in the experiment on HOP-62 NSCLC, 79.7%; with NCI-H460 lung, 98.2%; in the experiment on HOP-92 NSCLC it was 90.5%. Besides, the growth with NCI-H522 lung was 51%; with A549/ATCC NSCLC, 85.7%; in the experiment on 786-0 renal, 91.8%; in the experiment with COLO 205 colon, 97.9%; in the experiment with DU-145 prostate it was 99.1%; with K-562 leukemia, 78.4%. Also, the growth was 102% with MALME-3M melanoma; 80.4% in the experiment on MDA-MB-231 breast; 116% in the experiment on RXF 393 renal; 93.2% with SF-268 CNS; 96% in the experiment with SF-295 CNS; 94.5% in the experiment on SF-539 CNS. Moreover, the growth with UACC-257 melanoma is 93.2%; with M14 melanoma, 88.3%.

Turning to `COCCOC(=O)COc1ccc(OC)cc1`, the growth in the experiment on NCI-H23 lung was 105%; in the experiment with NCI-H226 lung, 97.3%; in the experiment on NCI-H322M lung, 94.9%; in the experiment with HOP-62 NSCLC it was 111%; in the experiment on NCI-H460 lung, 108%; in the experiment with HOP-92 NSCLC, 98.3%. The growth was 115% in the experiment with NCI-H522 lung; 99.2% in the experiment on A549/ATCC NSCLC; 109% in the experiment with 786-0 renal; 115% in the experiment on COLO 205 colon; 103% in the experiment on DU-145 prostate; 104% with K-562 leukemia. Besides, the growth is 97% in the experiment on MALME-3M melanoma; 98.1% in the experiment with MDA-MB-231 breast; 104% in the experiment on RXF 393 renal; 102% in the experiment on SF-268 CNS; 99.5% with SF-295 CNS; 104% in the experiment on SF-539 CNS. The growth is 96.3% in the experiment with UACC-257 melanoma and 105% with M14 melanoma.

Turning to `Cc1cc(C)n(-c2nc(-c3cccs3)c(C#N)c(=O)[nH]2)n1`, the growth in the experiment on NCI-H23 lung was 97.6%; with NCI-H226 lung, 105%; in the experiment on NCI-H322M lung it was 92.1%; with HOP-62 NSCLC, 81.2%; in the experiment on NCI-H460 lung it was 96.8%; in the experiment with HOP-92 NSCLC, 102%. In addition, the growth with NCI-H522 lung was 83.8%; in the experiment with A549/ATCC NSCLC it was 99.9%; with 786-0 renal, 93.1%; in the experiment on COLO 205 colon it was 111%; with DU-145 prostate, 101%; in the experiment with K-562 leukemia, 87.4%. For the same compound, the growth in the experiment on MALME-3M melanoma was 92.6%; in the experiment on MDA-MB-231 breast, 108%; in the experiment with RXF 393 renal it was 115%; in the experiment with SF-268 CNS, 82.3%; with SF-295 CNS, 92.3%; with SF-539 CNS, 97.5%. Also, the figures for the growth in the experiment with UACC-257 melanoma and in the experiment with M14 melanoma were 98.7% and 101%, respectively.

For `COc1cc2cc(c1Cl)N(C)C(=O)C[C@H](OC(=O)[C@H](C)N(C)C(=O)CCS)C[C@]1(C)O[C@H]1[C@H](C)[C@@H]1C[C@@](O)(NC(=O)O1)[C@H](OC)/C=C/C=C(\C)C2`, the growth is 23.2% with NCI-H23 lung; 69.5% in the experiment on NCI-H226 lung; 42.8% in the experiment with NCI-H322M lung; 18.3% in the experiment with HOP-62 NSCLC; 7.39% (active) with NCI-H460 lung; 4.28% (active) in the experiment with HOP-92 NSCLC. The growth in the experiment with NCI-H522 lung was -31.2% (active); in the experiment on A549/ATCC NSCLC it was 16.3%; with 786-0 renal, 13.8%; in the experiment on COLO 205 colon it was -65.7% (active); with DU-145 prostate, 2.17% (active); in the experiment with K-562 leukemia it was 11.7%. In addition, the growth in the experiment with MALME-3M melanoma was 64.3%; in the experiment on MDA-MB-231 breast it was 17.8%; in the experiment on RXF 393 renal, 43.6%; with SF-268 CNS it was 37.1%; in the experiment with SF-295 CNS, 3.96% (active); with SF-539 CNS it was -17.1% (active). Besides, the figures for the growth in the experiment on UACC-257 melanoma and in the experiment on M14 melanoma were 69.3% and 1.73% (active), respectively.

Turning to `COc1cc(NC(=O)Nc2cnc(Nc3ccc(N4CCOCC4)cc3)nc2Oc2ccc(C(F)(F)F)cc2)cc(OC)c1`, the growth with NCI-H23 lung was 105%; with NCI-H226 lung, 97.7%; in the experiment on NCI-H322M lung it was 106%; in the experiment with HOP-62 NSCLC, 95.5%; with NCI-H460 lung it was 105%; with HOP-92 NSCLC, 99%. The growth in the experiment with NCI-H522 lung was 95.9%; in the experiment on A549/ATCC NSCLC it was 103%; in the experiment with 786-0 renal, 109%; with COLO 205 colon it was 127%; in the experiment on DU-145 prostate, 118%; in the experiment with K-562 leukemia, 95.3%. Also, the growth in the experiment on MALME-3M melanoma is 118%; in the experiment on MDA-MB-231 breast it was 96.7%; in the experiment on RXF 393 renal, 110%; with SF-268 CNS it was 101%; in the experiment with SF-295 CNS it was 111%; in the experiment with SF-539 CNS, 103%. The growth was 101% with UACC-257 melanoma and 107% in the experiment on M14 melanoma.

`C=C1C(=O)O[C@H]2[C@H]1CC/C(COC(=O)c1cccnc1N)=C\CC[C@@]1(C)O[C@@H]21`: the growth in the experiment with NCI-H23 lung is 33.9%; in the experiment on NCI-H226 lung, 26.7%; in the experiment with NCI-H322M lung, 87%; in the experiment on HOP-62 NSCLC, 22.8%; in the experiment on NCI-H460 lung it was 5.22% (active); with HOP-92 NSCLC, 8.05% (active). The growth was -15.3% (active) in the experiment with NCI-H522 lung; 28.4% in the experiment with A549/ATCC NSCLC; 9.12% (active) in the experiment on 786-0 renal; -76.5% (active) in the experiment with COLO 205 colon; 14% in the experiment with DU-145 prostate; 10.1% in the experiment on K-562 leukemia. The growth in the experiment on MALME-3M melanoma was -3.98% (active); in the experiment on MDA-MB-231 breast, -9.35% (active); in the experiment with RXF 393 renal, -2.17% (active); in the experiment on SF-268 CNS it was 23.9%; in the experiment on SF-295 CNS, 34.5%; in the experiment with SF-539 CNS, 12.6%. The results for the growth in the experiment with UACC-257 melanoma and in the experiment on M14 melanoma were 57.8% and 10.2%, respectively.

Take `c1ccc(-c2n(Cc3ccc4ccccc4n3)cc[n+]2Cc2ccc3ccccc3c2)cc1`: the growth is 2.93% (active) with NCI-H23 lung; 9.5% (active) in the experiment on NCI-H226 lung; 23.6% in the experiment with NCI-H322M lung; 16.5% with HOP-62 NSCLC; 6.08% (active) in the experiment with NCI-H460 lung; -32.4% (active) in the experiment on HOP-92 NSCLC. Moreover, the growth with NCI-H522 lung is 2.04% (active); with A549/ATCC NSCLC, 45.3%; in the experiment with 786-0 renal it was 26.2%; with COLO 205 colon, -77.5% (active); in the experiment on DU-145 prostate, 28.2%; with K-562 leukemia, 5.02% (active). In addition, the growth in the experiment on MALME-3M melanoma was -20% (active); in the experiment on MDA-MB-231 breast, -6.39% (active); in the experiment on RXF 393 renal, -8.14% (active); in the experiment on SF-268 CNS, 20.5%; in the experiment on SF-295 CNS, -7.2% (active); in the experiment with SF-539 CNS it was 11.5%. Besides, the growth in the experiment on UACC-257 melanoma was -27.1% (active); in the experiment with M14 melanoma, -24.8% (active).

Consider `CCN1CCN(c2ccc(NC(=O)Nc3nc4ccc(-c5ccccc5OC)cc4s3)cc2)CC1`, for which the growth in the experiment on NCI-H23 lung was -16.8% (active); with NCI-H226 lung, 56.6%; in the experiment with NCI-H322M lung, -86% (active); with HOP-62 NSCLC it was -66.2% (active); in the experiment on NCI-H460 lung, -64.4% (active); with HOP-92 NSCLC, 2.16% (active). Also, the growth with NCI-H522 lung was -78.1% (active); in the experiment on A549/ATCC NSCLC, -77.1% (active); with 786-0 renal, -80.7% (active); in the experiment with COLO 205 colon, -73.2% (active); in the experiment with DU-145 prostate it was -84.4% (active); in the experiment with K-562 leukemia, -67.4% (active). The growth in the experiment on MALME-3M melanoma is -80.3% (active); in the experiment on MDA-MB-231 breast, -74% (active); with RXF 393 renal it was -74.2% (active); with SF-268 CNS it was -59.4% (active); in the experiment on SF-295 CNS, -79.9% (active); in the experiment on SF-539 CNS, -82.6% (active). Besides, the growth with UACC-257 melanoma was -71.9% (active); in the experiment with M14 melanoma it was -70.1% (active).
